A selection: hits, their analogues and other compounds. The true share with any hit is near 7.7%.
NOMO-1 viab: STK33 inhibitor candidate reducing NOMO-1 cell viability; hit rate 7.5% among 37,000; inhibition, % (test concentration not listed); NOMO-1 AML viability, CellTiter-Glo luminescence, 72 h; in the data active = inhibition above about 80%; inconclusive = no clear call, values can overlap the other calls
Shh pathway inh: blocks Sonic Hedgehog signaling; inhibition, % (concentration not given with the values); Shh-LIGHT2 Gli-luciferase reporter, 30 h; hit rate 2.1% among 22,000;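 active = mean inhibition across valid replicates above about 65%, limit read from the data; inconclusive = mean under the limit, yet half or more replicates past it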;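 note: pathway switched on by Shh-conditioned medium diluted 1 in 25 in low serum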
PD-1 reverse act: reversal of PD-1 mediated T-cell inhibition; AID 2316; 29,000 tested, under 10 active; activation, % (concentration not given with the values); primary human CD4 T cells, PD-L1 beads, CellTiter-Glo 96 h; call rule not given here;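 note: 0% = median vehicle wells and 100% = positive control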
Active calls of the source: *.

Results for CCc1ccc(-n2nc3cc(C)c(NC(=O)COc4ccccc4[N+](=O)[O-])cc3n2)cc1 ?
NOMO-1 viab: 7; PD-1 reverse act: 2

How did C[C@H]1CN([C@@H](C)CO)C(=O)Cc2cc(NC(=O)CCCCCC(=O)Nc3ccccc3N)ccc2O[C@@H]1CN(C)C do in these assays?
NOMO-1 viab: 24; PD-1 reverse act: 2

What do the screens show for `COc1ccc(NC(=O)Nc2cccc3c2O[C@@H](CN(C)C(=O)Nc2ccc(C(F)(F)F)cc2)[C@H](C)CN([C@@H](C)CO)C3=O)cc1`?
NOMO-1 viab: 18; Shh pathway inh: 7; PD-1 reverse act: 0

What do the screens show for `C[C@@H]1CN([C@H](C)CO)C(=O)c2cccc(N(C)C)c2O[C@@H]1CN(C)Cc1ccc(-c2ccccc2)cc1`?
NOMO-1 viab: 25; Shh pathway inh: -13; PD-1 reverse act: 0

How did Cc1cc(=O)c2c(O)c3c(cc2o1)OC(C(C)(C)OC1OC(CO)C(O)C(O)C1O)C3 (configuration not stated) do in these assays?
NOMO-1 viab: -8; Shh pathway inh: -37; PD-1 reverse act: 3

Results for COC(=O)c1ccc(CSc2n[nH]c(-c3ccccc3OC)n2)o1 ?
NOMO-1 viab: 114*

Results for COc1ccc(NC(=O)Nc2ccc3c(c2)CC(=O)N([C@@H](C)CO)C[C@H](C)[C@H](CN(C)Cc2ccc(Cl)c(Cl)c2)O3)cc1 ?
NOMO-1 viab: 113*; Shh pathway inh: inconclusive; PD-1 reverse act: 2

What do the screens show for `COc1ccc(NC(=O)Nc2ccc3c(c2)CC(=O)N([C@@H](C)CO)C[C@H](C)[C@H](CN(C)Cc2ccc(-c4ccccc4)cc2)O3)cc1`?
NOMO-1 viab: 128*; Shh pathway inh: 22; PD-1 reverse act: -2

Results for C[C@@H]1CN([C@H](C)CO)C(=O)Cc2cc(NC(=O)CCCCCC(=O)Nc3ccccc3N)ccc2O[C@@H]1CN(C)C(=O)Nc1ccc(C(F)(F)F)cc1 ?
NOMO-1 viab: 4; PD-1 reverse act: 0

What do the screens show for `OCCCc1n[nH]c(=S)n1-c1ccccc1`?
NOMO-1 viab: 17; PD-1 reverse act: 2

Results for Cc1ccc(S(=O)(=O)NC(C(=O)Oc2cc3oc(=O)cc(-c4ccccc4)c3cc2Cl)C(C)C)cc1 (configuration not stated) ?
NOMO-1 viab: 20

What do the screens show for `CC(C)CC(NS(=O)(=O)c1cccc2nsnc12)C(=O)O` (configuration not stated)?
NOMO-1 viab: 5

What do the screens show for `COC(=O)C1=C(C)N(Cc2ccccc2)C(=O)NC1c1ccccc1F` (configuration not stated)?
NOMO-1 viab: 6; PD-1 reverse act: 0

What do the screens show for `Cc1c(/C=C/c2ccc(Cl)cc2Cl)c(=O)n(-c2ccccc2)n1C`?
NOMO-1 viab: 38; Shh pathway inh: -19; PD-1 reverse act: 1

What do the screens show for `COc1ccc(NC(=O)c2oc3ccccc3c2NC(=O)Cc2coc3cc(C)cc(C)c23)cc1`?
NOMO-1 viab: 23; PD-1 reverse act: 1

How did O=C(CS(=O)c1ccccc1[N+](=O)[O-])Nc1cccc(C(F)(F)F)c1 (configuration not stated) do in these assays?
NOMO-1 viab: 43; PD-1 reverse act: -3

What do the screens show for `C/C(=C\CC(C)(C)/C=C/Cc1ccoc1)C(=O)O`?
NOMO-1 viab: -3; Shh pathway inh: 5; PD-1 reverse act: 0

What do the screens show for `COc1ccc(CN(C)C[C@H]2Oc3ccc(NC(=O)Nc4ccc(OC)cc4)cc3CC(=O)N([C@@H](C)CO)C[C@H]2C)cc1`?
NOMO-1 viab: 1; Shh pathway inh: 13

Results for C[C@H]1CN([C@@H](C)CO)C(=O)c2cccc(NC(=O)c3nc4ccccc4s3)c2O[C@H]1CN(C)Cc1ccccc1 ?
NOMO-1 viab: 40; Shh pathway inh: -112; PD-1 reverse act: 0

How did COc1ccc(NC(=O)Nc2ccc3c(c2)CC(=O)N([C@H](C)CO)C[C@@H](C)[C@H](CN(C)Cc2ccc(C(F)(F)F)cc2)O3)cc1 do in these assays?
NOMO-1 viab: 113*; Shh pathway inh: -33

What do the screens show for `Cc1ccc(S(=O)(=O)N(C)C[C@H]2Oc3ccc(NC(=O)Nc4ccc(C(F)(F)F)cc4)cc3C(=O)N([C@H](C)CO)C[C@@H]2C)cc1`?
NOMO-1 viab: 126*; Shh pathway inh: -17

How did c1csc(-c2nnc(CSc3cccc4cccnc34)o2)c1 do in these assays?
NOMO-1 viab: 112*; PD-1 reverse act: -6

How did C[C@@H]1CN([C@H](C)CO)C(=O)c2cc(NC(=O)Nc3ccccc3)ccc2O[C@@H]1CN(C)Cc1ccc(C(=O)Nc2ccccc2N)cc1 do in these assays?
NOMO-1 viab: 109*; PD-1 reverse act: -3

Results for Cc1ccc(S(=O)(=O)Nc2ccc3c(c2)CC(=O)N([C@H](C)CO)C[C@@H](C)[C@H](CN(C)Cc2ccc(Cl)c(Cl)c2)O3)cc1 ?
NOMO-1 viab: 59; Shh pathway inh: -16; PD-1 reverse act: 0

What do the screens show for `Cc1ccc(NC(=O)CN(c2ccc(Cl)c(C(F)(F)F)c2)S(C)(=O)=O)cc1Cl`?
NOMO-1 viab: 55

How did CCOC(=O)c1nnn2c1nc(Sc1nc3ccccc3o1)c1ccccc12 do in these assays?
NOMO-1 viab: 116*; Shh pathway inh: -1; PD-1 reverse act: -5

How did C[C@@H]1CN([C@H](C)CO)C(=O)Cc2cc(NC(=O)Nc3ccc(C(F)(F)F)cc3)ccc2O[C@@H]1CN(C)S(=O)(=O)c1ccc(F)cc1 do in these assays?
NOMO-1 viab: 90*; Shh pathway inh: 18; PD-1 reverse act: -1

Results for C[C@@H]1CN([C@@H](C)CO)C(=O)c2cccc(NC(=O)c3nc4ccccc4s3)c2O[C@H]1CN(C)S(=O)(=O)c1ccc(Cl)cc1 ?
NOMO-1 viab: 93*; Shh pathway inh: -14; PD-1 reverse act: -3

What do the screens show for `C[C@@H]1CN([C@H](C)CO)C(=O)c2cccc(NC(=O)c3ccc(-c4nccs4)cc3)c2O[C@@H]1CN(C)Cc1ccc(C(F)(F)F)cc1`?
NOMO-1 viab: 14; Shh pathway inh: 21; PD-1 reverse act: -3

Results for Cc1oc2c(c1C(=O)NC1CCCC1)C(=O)c1ccccc1C2=O ?
NOMO-1 viab: 140*; Shh pathway inh: 59; PD-1 reverse act: -4

How did COc1ccc(NC(=O)CNS(=O)(=O)c2ccccc2)cc1OC do in these assays?
NOMO-1 viab: 34

What do the screens show for `C[C@@H]1CN([C@H](C)CO)C(=O)Cc2cc(NC(=O)Nc3ccccc3)ccc2O[C@@H]1CN(C)Cc1ccc(Oc2ccccc2)cc1`?
NOMO-1 viab: 115*; Shh pathway inh: 42; PD-1 reverse act: -7

Results for COc1cc(C(=O)Nc2ccc(Oc3ncnc4sc(C)c(C)c34)cc2)cc(OC)c1OC ?
NOMO-1 viab: 21; PD-1 reverse act: -1

Results for COc1ccc(OC)c(NC(=O)c2ccc(N(C)S(=O)(=O)c3ccc(OC)c(OC)c3)cc2)c1 ?
NOMO-1 viab: 4; PD-1 reverse act: -1

What do the screens show for `CCn1c(SCC(=O)c2ccccc2)nnc1-c1cccnc1`?
NOMO-1 viab: -1

What do the screens show for `CC(C)(CO)NC(=O)c1sc2ccccc2c1Cl`?
NOMO-1 viab: 25; PD-1 reverse act: -1

How did C[C@H](CO)N1C[C@H](C)[C@H](CN(C)Cc2ccc(Oc3ccccc3)cc2)Oc2ccc(NC(=O)Nc3ccccc3)cc2CC1=O do in these assays?
NOMO-1 viab: 45; Shh pathway inh: -23; PD-1 reverse act: 1

Source: PubChem (Broad Institute)
